Measured values as given in PubChem BioAssay (NCI).
About 79,000 compounds went through this panel and 15% of them were active in at least one assay; those are over-represented in the sample as a whole. Values without a mark were called inactive. Activity calls are given as the source filed them. No stated cut-off is given here; in the data, active means growth inhibition above about 70%; inactive means the rest.

Assay: NCI Yeast Anticancer Drug Screen. Data for the sgs1 mgt1 strain (AID 161);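 further: 0% = growth of cultures given vehicle only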
Settings: S. cerevisiae sgs1 mgt1 strain, hits give high values
Procedure: Growth inhibition of yeast strains with defined genetic alterations is measured as a screen for potential anti-cancer activity. Selected strains with alterations in DNA damage repair or cell cycle control were exposed to compounds and growth inhibition was measured relative to vehicle treated controls. The strain used in this assay is sgs1 mgt1

[1] = at 5.0 µM (retest, dose inferred, filed as 0.5)
[2] = at 50.0 µM (retest, dose inferred, filed as 5.0)

With `O=C1OC(CCl)CN1/N=C/c1ccc([N+](=O)[O-])o1` (configuration not stated) the growth inhibition [1] was 35%, the growth inhibition [2] was 89% (active) and the growth inhibition (at 50.0 µM) was 71.9% (active).
In the case of `CCCCCCCCCCCC1=C(O)C(=O)C=C(O)C1=O`, the growth inhibition [1] was 30%, the growth inhibition [2] was 85% (active) and the growth inhibition (at 50.0 µM) was 46.9%.
`Cc1cc2c(cc1C(=O)CCC(=O)O)CC1(C2)Cc2cc(C)c(C(=O)CCC(=O)O)cc2C1` showed a growth inhibition [1] of -4%, a growth inhibition [2] of 29% and a growth inhibition (at 50.0 µM) of 49.9%.
In the case of `C(CCSC1=NCCN1)CSC1=NCCN1` (tested in a mixture with another compound), the growth inhibition [1] was 73% (active), the growth inhibition [2] was 99% (active) and the growth inhibition (at 50.0 µM) was 99.5% (active).
In the case of `Cc1ccc(Cl)c2[nH]c(-c3ccccc3)cc(=O)c12`, the growth inhibition [1] was -28%, the growth inhibition [2] was 12% and the growth inhibition (at 50.0 µM) was 55.5%.
With `O=C1CSC(/C=C/c2ccccc2)N1c1ccc(-c2ccc(-n3c(-c4ccccc4)nc4ccccc4c3=O)cc2)cc1` (configuration not stated) the growth inhibition [1] was -1%, the growth inhibition [2] was 5% and the growth inhibition (at 50.0 µM) was 87.2% (active).
In the case of `BrCc1cccc2ccc3cccc(CBr)c3c12`, the growth inhibition [1] was -3%, the growth inhibition [2] was 85% (active) and the growth inhibition (at 50.0 µM) was 72% (active).
`COC(=O)c1ccc(CCC2=CC(=O)C(Br)=CC2=O)cc1` showed a growth inhibition [1] of 10%, a growth inhibition [2] of 0% and a growth inhibition (at 50.0 µM) of 20.3%.
In the case of `CCc1ccc(NS(=O)(=O)c2ccccc2)c([N+](=O)[O-])c1`, the growth inhibition [1] was 8%, the growth inhibition [2] was 54% and the growth inhibition (at 50.0 µM) was 70.7% (active).
Work on `CC1=NN(c2cccc(Cl)c2)C(=O)C1` yielded a growth inhibition [1] of -12%, a growth inhibition [2] of 56% and a growth inhibition (at 50.0 µM) of 55.9%.
`O=C1Nc2ccc(Cl)c(I)c2C1=O` showed a growth inhibition [1] of -1%, a growth inhibition [2] of 17% and a growth inhibition (at 50.0 µM) of 41.9%.
In the case of `S=C(N/N=C(/c1ccccc1)c1ccccn1)N1CCCCCC1`, the growth inhibition [1] was 75% (active), the growth inhibition [2] was 96% (active) and the growth inhibition (at 50.0 µM) was 85.4% (active).
With `O=c1c2ccccc2ncn1COCc1ccccc1` the growth inhibition [1] was 13%, the growth inhibition [2] was 69% and the growth inhibition (at 50.0 µM) was 89.5% (active).
For `O=C(COC(=O)c1cc(O)c(O)c(O)c1)c1ccc(-c2ccccc2)cc1`, the growth inhibition [1] was 7%, the growth inhibition [2] was 98% (active) and the growth inhibition (at 50.0 µM) was 60.9%.
